In the library only some 9% were active in any assay of this set; here they are far more common.
HP1b binding inh – HTS for Inhibitors of HP1-beta Chromodomain Interactions with Methylated Histone Tails; Chromobox protein homolog 1 (Homo sapiens), P83916; AlphaScreen HP1-beta / biotin-H3K9me3 peptide binding; Potency, µM (top dose mostly 114 µM), most hits filed as inhibitors; 390,000 tested, 0.56% active; also: nearly all actives have a fitted effect of over 70% in size
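HP1-beta protein (50 nM final) preincubated 30 min at room temperature with biotinylated H3(1-18)K9me3 peptide (50 nM) in PBS pH 7.4, 0.01% Tween-20, then compound added for 30 min. AlphaScreen streptavidin donor/nickel chelate acceptor beads (10 ug/mL final), 30 min dark, luminescence read.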
PLK1 PBD block – qHTS for Inhibitors of PLK1-PDB (polo-like kinase 1 - polo-box domain): Primary Screen; Plk1 PBD binding of FITC phosphopeptide, fluorescence polarization; Potency, µM, actives largely listed as inhibitors; 360,000 tested, 2.8% active; also: series mostly up to about 57 µM; nearly all actives have a fitted effect of over 65% in size
BAZ2B inh – qHTS Assay for Inhibitors of BAZ2B | Bromodomain adjacent to zinc finger domain protein 2B (Homo sapiens), Q9UIF8 | AlphaScreen BAZ2B-H3K14Ac peptide displacement | Potency, µM (titrated, usually from 114 µM), usual class: inhibitors | 360,000 tested, 4.4% active; also: nearly all actives have a fitted effect of over 60% in size
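BAZ2B (50 nM) with biotin-H3(5-23)K14Ac peptide (50 nM) in PBS pH 7.4, 0.01% Tween-20, preformed 30 min, then compound 30 min at room temperature; top concentration 110uM. AlphaScreen streptavidin donor/nickel chelate acceptor beads (10 ug/mL final), 20 min dark, signal read.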
JMJD2A Tudor – qHTS Assay for Inhibitors of JMJD2A-Tudor Domain. AID 504339, 2011. 390,000 tested, 4.4% active. AlphaScreen JMJD2A-Tudor / H3K4me3 peptide binding. Lysine-specific demethylase 4A (Homo sapiens), O75164. Potency, µM (top dose mostly 114 µM), hits mostly inhibitors; also: nearly all actives have a fitted effect of over 50% in size
ALOX12 inh – Primary qHTS assay for inhibitors of human arachidonate 12S-lipoxygenase (ALOX12): Round 2 | Polyunsaturated fatty acid lipoxygenase ALOX12 (Homo sapiens), P18054 | purified 12hLO, xylenol orange hydroperoxide absorbance | Potency, µM (highest dose often 108 µM), hits mostly inhibitors | 580,000 tested, 1.1% active | AID 1671190, 2021
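Purified human 12hLO at 150 nM in 25 mM Hepes, 0.01% Triton X-100, pH 7.0, preincubated 15 min at room temperature with compound. Reaction started with 40 uM arachidonic acid, 30 min at room temperature. Hydroperoxide measured by Fe-xylenol orange, 573/405 nm absorbance ratio.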
G9a block – qHTS Assay for Inhibitors of Histone Lysine Methyltransferase G9a. G9a H3K9 monomethylation, AlphaScreen, 2 h. Histone-lysine N-methyltransferase EHMT2 (Homo sapiens), Q96KQ7. 350,000 tested, 8.8% active. Potency, µM (titrated, usually from 102 µM), actives largely listed as inhibitors; also: nearly all actives have a fitted effect of over 75% in size
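Step 1: enzyme (final 20 nM) with compound, 15 min RT. Step 2: substrate peptide 500 nM and SAM 20 uM, 2 h RT. Step 3: anti-H3K9me1 antibody and AlphaScreen beads, 10 min, then plate read.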
Each line names hits and unclear results; the compound was inactive in the other large screens. Calls follow the shape of the dose curve; as a rule, active = well fitted curve in the direction sought with a large enough effect; inconclusive = small, poorly fitted or top-dose-only effect, or another doubt; inactive = no such curve, though single readings can be large; an effect the other way counts as inactive or inconclusive.

N#Cc1c(-c2ccccc2)cc(-c2ccccc2)nc1SCCS(=O)Cc1ccccc1 (stereo not given)	none (no result: HP1b binding inh, PLK1 PBD block, BAZ2B inh, JMJD2A Tudor, G9a block)
O=[S+]([O-])(NCC1CN(Cc2ccc3[nH]ccc3c2)CC12CN(c1ccccc1)C2)c1ccccc1 (stereo not given)	ALOX12 inh 35µM (no result: HP1b binding inh, PLK1 PBD block, BAZ2B inh, JMJD2A Tudor, G9a block)
CCOC(=O)N1CCC(N2Cc3cccc(C(=O)NC(C)c4ccc5c(c4)OCCO5)c3C2=O)CC1 (stereo not given)	G9a block 40µM
S=C(NCCc1ccccc1)N/N=C/c1c(Cl)cccc1Cl	ALOX12 inh 40µM
Cc1nc2ccccc2c2oc(C(=O)N3CCC(N4CCCCC4)CC3)cc12	G9a block 71µM (no result: ALOX12 inh)
C/C(CC1(O)/C(=N/O)CCc2nonc21)=N\O (stereo not given)	JMJD2A Tudor 16µM, ALOX12 inh inconclusive, G9a block 40µM
CC(CN1CC(=O)NC(=O)C1)N1CC(=O)NC(=O)C1 (stereo not given)	PLK1 PBD block inconclusive, G9a block 2.8µM (no result: HP1b binding inh, BAZ2B inh, JMJD2A Tudor)
COCCc1noc(CN(C)c2cc(C(C)C)nc3ccnn23)n1	none (no result: HP1b binding inh, PLK1 PBD block, BAZ2B inh, JMJD2A Tudor, G9a block)
COc1cccc(CNC(=O)Cn2c(=O)[nH]c3c(-c4ccccc4F)c[nH]c3c2=O)c1	none (no result: HP1b binding inh, PLK1 PBD block, BAZ2B inh, JMJD2A Tudor, G9a block)
Cc1oc(C(C)(C)C)cc1C(=O)N1CCCC1C(=O)O (stereo not given)	JMJD2A Tudor 100µM
COCCN1C(=S)N[C@@H](c2cccc(F)c2)C(C(=O)OC)=C1C	none (no result: HP1b binding inh, PLK1 PBD block, JMJD2A Tudor, ALOX12 inh)
COc1ccc(C(c2nnnn2C2CCCC2)N2CCN(C(=O)c3ccco3)CC2)cc1OC (stereo not given)	PLK1 PBD block inconclusive, BAZ2B inh inconclusive, JMJD2A Tudor inconclusive, ALOX12 inh inconclusive, G9a block inconclusive
O=C(O)C(Sc1ccncn1)c1ccccc1 (stereo not given)	none
COc1ccc2nc(N=Nc3c(O)ccc4ccccc34)sc2c1	BAZ2B inh 2.82µM, G9a block 3.16µM (no result: HP1b binding inh, PLK1 PBD block, JMJD2A Tudor, ALOX12 inh)
O=S(=O)(c1ccc(Br)cc1)N1CCCC1	none
CC(C)(C)c1ccc(C(=O)Nc2ccc3c(c2)C(=O)NC3=O)cc1	none (no result: G9a block)
Cc1ccc(S(=O)(=O)NCCCn2ccnc2)cc1	BAZ2B inh inconclusive
O=C1CCN(C(=O)Cc2ccccc2)CCCOCCN1	none (no result: HP1b binding inh, PLK1 PBD block, BAZ2B inh, JMJD2A Tudor, G9a block)
CCOC(=O)C1CCCCN1Cc1cccc(OC)c1OC (stereo not given)	HP1b binding inh inconclusive, BAZ2B inh inconclusive, JMJD2A Tudor 5.6µM, ALOX12 inh inconclusive, G9a block 11µM
COc1ccc(S(=O)(=O)N2CCC(C(=O)N(C)Cc3ccc(C)o3)CC2)cc1OC	none
CC(=O)Nc1ccc2ncnc(N3CCCC3)c2c1	none (no result: HP1b binding inh, PLK1 PBD block, BAZ2B inh, JMJD2A Tudor, G9a block)
Cc1ccc(CNc2cnccn2)cc1	BAZ2B inh inconclusive
COc1ccc(OCC(=O)NNC(=S)NC(=O)C2CCCCC2)cc1	ALOX12 inh inconclusive, G9a block 13µM (no result: HP1b binding inh, PLK1 PBD block, JMJD2A Tudor)
COC(=O)c1ccc(NC(CC(C)C)C(=O)OC)c([N+](=O)[O-])c1 (stereo not given)	BAZ2B inh inconclusive, JMJD2A Tudor inconclusive, G9a block 40µM
Cc1ccc(Nc2nc(-c3c(C)n(C)n(-c4ccccc4)c3=O)c(C)s2)cc1	BAZ2B inh inconclusive, JMJD2A Tudor inconclusive, G9a block 50µM
COc1ccc(CNc2ccc3c(c2)nc(C)n3C)cc1OC	G9a block 39.8µM
O=C(CN1CCOCC1)N/N=C/c1ccco1	none
COc1ccc(C(=O)N2CCN(c3ccccc3OC)CC2)cc1	G9a block inconclusive
CCCc1nn(-c2ccccc2)c2c1C(c1cccs1)C(C#N)=C(N)O2 (stereo not given)	BAZ2B inh 40µM, JMJD2A Tudor inconclusive, G9a block inconclusive
O=C(NNc1nc2c(F)cccc2s1)c1cc(=O)c2ccccc2o1	G9a block 35µM
N#CCCN(Cc1cccnc1)C(=S)NCc1ccco1	G9a block 20µM
CCOC(=O)N1CCC(N2CCN(S(=O)(=O)c3ccc4ccccc4c3)CC2)CC1	HP1b binding inh inconclusive, BAZ2B inh inconclusive, JMJD2A Tudor 0.89µM, ALOX12 inh inconclusive, G9a block 8.9µM
COc1cc(/C=C/C(=O)O)cc(S(=O)(=O)N2CCc3ccccc3C2)c1OC	G9a block 89µM
CC(C)CC(=O)Nc1ccnn1C1CCN(C(=O)c2ccc(F)cc2Cl)CC1	none (no result: G9a block)
c1ccc(C(c2c[nH]c3ccccc23)c2c[nH]c3ccccc23)nc1	BAZ2B inh 45µM, JMJD2A Tudor 79µM, ALOX12 inh inconclusive, G9a block inconclusive
N#CC1=C(N)OC2=C(CC/C2=C\c2ccccc2Cl)C1c1ccccc1Cl (stereo not given)	BAZ2B inh inconclusive, JMJD2A Tudor inconclusive, ALOX12 inh inconclusive, G9a block 22.4µM
Cc1cc(N2CCN(c3ccccc3)CC2)n2cc(-c3ccccc3)nc2n1	BAZ2B inh 45µM, JMJD2A Tudor inconclusive
COc1ccc(C(=O)Nc2ccccc2C(=O)Nc2ccc(C(=O)O)cc2)cc1	G9a block inconclusive
CCCOCc1cc(CN2CCN(c3cccc(Cl)c3)CC2)c(O)c2ncccc12	BAZ2B inh 32µM, JMJD2A Tudor 13µM (no result: PLK1 PBD block)
COc1ccc(CN2CCC(CO)(CN3CCCC3)CC2)cc1OC	none (no result: HP1b binding inh, PLK1 PBD block, BAZ2B inh, JMJD2A Tudor, G9a block)
CCO[C@H]1OC(C(=O)NC2CC2)=C[C@@H](c2c[nH]c3ccccc23)[C@@H]1CCCO	ALOX12 inh inconclusive
O=C(c1cccc(S(=O)(=O)N2CCOCC2)c1)N1CCN(c2ccccc2)CC1	none
O=C(C1CCCC1)N1CCCC(Nc2ccc(F)cc2)C1 (stereo not given)	G9a block inconclusive
COc1ccccc1NCC(=O)N/N=C(\C)c1ccc(Br)s1	G9a block inconclusive
COc1ccc(NS(=O)(=O)c2ccc3c(c2)CCC(=O)N3)cc1O	none
O=C(Cc1ccccc1)NCC(=O)N/N=C/c1ccc([N+](=O)[O-])s1	none
O=C(O)c1c2c(nc3ccccc13)/C(=C/c1ccc(O)cc1)CCC2	ALOX12 inh inconclusive
COC/C=C/C1=CC2=CC(=O)C(C)(OC(=O)c3cnc4ccccc4n3)C(=O)C2=CN1c1ccccc1 (stereo not given)	JMJD2A Tudor inconclusive, ALOX12 inh inconclusive
COc1ccc(CCNC(=O)c2cccs2)cc1OC	none
Cc1cc(NC(=O)CSc2ccccn2)no1	PLK1 PBD block inconclusive, G9a block 44.7µM
C=CCn1c(C)nnc1SCC(=O)c1[nH]c(C)c(C(C)=O)c1C	none
O=[N+]([O-])c1ccc(Oc2ccc(F)cc2)c2ccncc12	BAZ2B inh 50µM, JMJD2A Tudor inconclusive, ALOX12 inh inconclusive, G9a block inconclusive
CN(C)CCCNc1nc(-c2ccccc2)nc2ccccc12	ALOX12 inh inconclusive, G9a block 79µM
Cc1cc2c(c(=O)n1CCN(C)C)C(c1ccc(Cl)cc1Cl)C(C#N)=C(N)O2 (stereo not given)	ALOX12 inh 56.2µM (no result: HP1b binding inh, PLK1 PBD block, BAZ2B inh, JMJD2A Tudor, G9a block)
COc1cccc(-c2nc(CS(=O)(=O)CC(=O)NC3CCC(C)CC3)c(C)o2)c1 (stereo not given)	PLK1 PBD block 24µM, JMJD2A Tudor inconclusive

Screening data as filed in PubChem.
